Compound activity deposited in PubChem by National Center for Advancing Translational Sciences (NCATS).
IL1B secr inh = inhibitors of inflammasome signaling (IL-1 beta secretion); THP-1 LPS/ATP IL-1B secretion, AlphaLISA, 16 h; hits give low values; activity change, % at 57.5 µM; 360,000 compounds, 4.7% hits; AID 743279; in the data active = activity change below about -50%; inconclusive = mostly about -30% to -49%
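Secreted IL-1B measured by AlphaLISA bead assay after 16 h compound exposure of THP-1 cells; compounds (final up to 57.5 uM) added 1 h before LPS (250 ng/mL) and ATP (1.25 mM) stimulation; lower signal means less secretion.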
uPA generation = blocks generation of uPA at the cell surface | cell surface uPA generation assay, qHTS | 330,000 compounds, 0.31% hits | Potency, µM (series often up to 38.3 µM), inactives show at the top dose activity change, negative = inhibition, usual class: inhibitors; active = well fitted inhibition curve with a large enough effect; inconclusive = small, poorly fitted or top-dose-only effect; inactive = no such curve, though single readings can be large or run the other way; tested in mouse RAW 264.7 cells; note: potency is the fitted concentration of half-maximal effect; nearly all actives have a fitted effect of over 55% in size
DT40 TDP1 CPT = growth inhibition of DT40 Tdp1-/-;hTDP1 cells with camptothecin (screen for TDP1 inhibitors); chicken DT40 Tdp1-/-;hTDP1 cells + 20 nM CPT, ATP luminescence, 48 h; Potency, µM (doses to about 46.2 µM), inactives show top-dose activity change, negative = growth inhibition, most hits filed as inhibitors; 420,000 compounds, 12% hits; note: potency is the fitted concentration of half-maximal effect; nearly all actives have a fitted effect of over 55% in size
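Cell growth measured by CellTiter-Glo luminescence after a minimum 48 h, 37 C compound exposure with 20 nM CPT in Tdp1-knockout DT40 cells stably expressing hTDP1, seeded 400/well; qHTS titration format.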
TDP1 cell noCPT = qHTS for Inhibitors of human tyrosyl-DNA phosphodiesterase 1 (TDP1): qHTS in cells in absence of CPT; DT40 Tdp1-/- hTDP1 cells, no CPT, ATP luminescence, 48 h; Potency, µM (titrated, usually from 46.2 µM), for the others: at the top dose activity change, negative = growth inhibition, actives largely listed as inhibitors; 420,000 compounds, 15% hits; AID 686978, 2013; note: potency is the fitted concentration of half-maximal effect; nearly all actives have a fitted effect of over 55% in size
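Seeded 400 DT40-hTDP1 cells/well (vehicle DMSO, no 20 nM CPT); pinned compounds; ≥48 hr at 37 °C; CellTiter-Glo luminescence as viability measure.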
HT1080 IDH1KD tx = kills HT-1080 cells with IDH1 knockdown | Potency, µM (series often up to 46.1 µM), without a hit: at the highest dose activity, negative = toxicity, actives largely listed as cytotoxic | HT-1080 IDH1 knockdown viability, ATP luminescence, 48 h | 360,000 compounds, 2% hits;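 note: potency is the fitted concentration of half-maximal effect; 0% = DMSO wells and -100% = cell-free medium wells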
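HT-1080-IDH1KD cells (IDH1 knocked down), 750/well in RPMI with 5% FBS, treated with compound 48 h at 37 degrees C. Viability by CellTiter-Glo luminescence, normalised to DMSO and no-cell wells; concentration-response curves classed.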
HT1080-NT tox = kills 2HG-producing HT-1080-NT fibrosarcoma cells. HT-1080-NT fibrosarcoma viability, CellTiter-Glo ATP luminescence, 48 h. Potency, µM (highest dose often 46.1 µM), for inactives: top-dose activity, negative = less viability, usual class: cytotoxic. 360,000 compounds, 1.6% hits. AID 686970;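 note: NT is the 2HG producing partner of a matched IDH1 knockdown line; potency is the fitted concentration of half-maximal effect; 0% = DMSO-treated cells and -100% = media-only wells without cells; nearly all actives have a fitted effect of over 55% in size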
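HT-1080-NT fibrosarcoma cells (2HG-overproducing), 750 cells/well in RPMI with 5% FBS, dosed after 2 h and incubated 48 h at 37C. CellTiter-Glo luminescence normalized to DMSO and no-cell wells; concentration-response curves fitted and classed.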
Numbers without * were called inactive; i = inactive; ? = inconclusive; · = no result shown; [ ] = remark or other dose. Rows were chosen to be rich in hits. Some 19% of all compounds tested hit in one or more screens of this group. Unless noted, calls come from the whole dose curve; as a rule, active = well fitted curve in the direction sought with a large enough effect; inconclusive = small, poorly fitted or top-dose-only effect, or another doubt; inactive = no such curve, though single readings can be large; an effect the other way counts as inactive or inconclusive. Unless noted, % is set by controls: 0 for no effect and ±100 for the full control effect.

SMILES | IL1B secr inh | uPA generation | DT40 TDP1 CPT | TDP1 cell noCPT | HT1080 IDH1KD tx | HT1080-NT tox
COc1cccc(OC)c1C(=O)NC(=S)Nc1ccc2oc(-c3ccncc3)nc2c1 | 21 | -1% | 26µM* | 23µM* | 2% | 19%
C=C(C)CSc1[nH]c(=O)cc(C)c1C#N | 30 | 5% | 0% | 0% | -5% | -5%
COc1ccc(C(C(=O)NC2CCCCC2)N(C(=O)CCl)c2ccc(C)cc2)cc1 (configuration not stated) | -106* | -16% | 1.8µM* | 1.6µM* | 1.2µM* | 0.82µM*
CCOC(=O)C(Cc1c[nH]c2ccc([N+](=O)[O-])cc12)(NC(C)=O)C(=O)OCC | 7 | -4% | ? | ? | -19% | 0%
CCOC(=O)c1ccc(N2C(=O)c3n[nH]c(C)c3C2c2ccc(OC)cc2)cc1 (configuration not stated) | -22 | · | -17% | ? | ? | ?
COc1cc(C(=O)OC(C)c2ccc(F)cc2)ccc1OCC(=O)N1CCOCC1 (configuration not stated) | 32 | 10% | ? | 23µM* | -2% | 1%
COCCCNC(=S)N1CCCN(c2nc3cc(C)c(C)cc3cc2C#N)CC1 | -74* | -9% | ? | ? | -11% | -5%
CC1(c2ccc(OC(F)F)cc2)NC(=O)N(/N=C/c2c(O)ccc3ccccc23)C1=O (configuration not stated) | 9 | -3% | -13% | -35% | ? | ?
Cc1cn([C@H]2C[C@H](O)[C@@H](CNC(=O)[C@@H]3CCCN3Cc3ccccc3)O2)c(=O)[nH]c1=O | 20 | · | 4% | 3% | 5% | 9%
CC[n+]1c(C)sc2cc(C)ccc21 | 60 | 12% | 3.7µM* | 3.7µM* | 3% | -1%
c1ccc2c(N3CCCCCC3)nc(CN3CCCCC3c3nccs3)nc2c1 (configuration not stated) | · | · | -4%[9.04 µM] | ? | · | ·
CCOC(=O)Cn1nc2oc(=O)c(CCN3CCN(c4ccccc4OC)CC3)c(C)c2c1C | -3 | · | 9% | 3% | -3% | -1%
CN(C(=O)COC(=O)CNC(=O)c1ccccc1F)C1CCCCC1 | 10 | 1% | -4% | 12% | -10% | -8%
C[C@@H](NC(=O)[C@@H]1CCCN1C(=O)[C@@H]1CCCN1C(=O)c1ccc(Cl)cc1)c1ccccc1 | 13 | · | ? | ? | 7% | 12%
O=C(c1[nH]c(C(F)(F)F)nc1-c1ccccc1)N1CCC(Cc2ccccc2)CC1 | -23 | · | ? | ? | ? | ?
CCOCCn1c(=O)c2c(nc3n2CCCN3Cc2ccccc2)n(C)c1=O | 12 | 4% | 28% | -20% | -2% | -1%
COc1cc(-c2noc(C)c2C(=O)NCc2ccc(C)o2)cc(OC)c1OC | 25 | -16% | ? | ? | 12% | 0%
CCCn1c(=O)c2sccc2n2c(CCCC(=O)Nc3ccccc3OCC)nnc12 | · | · | -2% | -10% | · | ·
N#CC1=C(Nc2ccccc2Cl)SC2(CCCC2)NC1=O | -5 | · | 16µM* | 18µM* | ? | 2%
O=C(CSc1nnc(-c2cccnc2)o1)N1CCCCC1 | 4 | -2% | -10% | -24% | 15% | 0%
COc1ccc(NN=Nc2nc3c([nH]2)c(=O)n(C)c(=O)n3C)cc1 | 28 | 2% | 21µM* | ? | -11% | -12%
Cc1ccc(-c2cc(C(=O)Nc3ccccc3C)c3ccccc3n2)o1 | 5 | 0% | ? | 18µM* | -5% | -15%
CC1=Nc2ccc(C)cc2/C1=C/c1c(N)n2c(S(=O)(=O)C(C)C)nsc2nc1=O | -2 | 2% | ? | ? | -10% | -3%
CCSc1ncc(/C=N/Nc2ccc(Cl)cc2)n1C | 3 | 18% | ? | ? | ? | ?
CCOC(=O)C1=C[C@@H](c2ccccc2)N(S(=O)(=O)c2ccc(C)cc2)[C@H]1c1ccccc1Cl | 1 | · | ? | 26µM* | 10% | 1%
SMILES | IL1B secr inh | uPA generation | DT40 TDP1 CPT | TDP1 cell noCPT | HT1080 IDH1KD tx | HT1080-NT tox
CC(=O)Nc1ccc(NC(=O)c2cc(S(=O)(=O)N3CCCCC3)ccc2N2CCOCC2)cc1 | 6 | -5% | -21% | 1% | -4% | 3%
Cc1ccccc1CC(=O)Nc1ccc(S(=O)(=O)N2CCOCC2)cc1 | -18 | -6% | 0% | 11% | 3% | 1%
Cc1ccc(-c2cc(NC(=O)COc3c(C)cc(C)cc3C)on2)cc1 | · | · | -3% | 2% | · | ·
O=C(Cc1ccc(-n2cccc2)cc1)NCc1ccccc1Cl | -6 | -20% | 5.8µM* | 5.8µM* | 8.2µM* | 8.2µM*
O=C(Nc1ccccc1-c1nc2ccccc2[nH]1)c1ccc(S(=O)(=O)N2CCCCC2)cc1 | -10 | · | -23% | -26% | 5% | 17%
O=C(O)c1ccc(Oc2nc3ccccc3s2)cc1 | -1 | -4% | 6% | -3% | -7% | -9%
CN(C)CCCNC(=O)c1ccc(Cl)c(S(=O)(=O)N2CCCCCC2)c1 | 3 | -20% | 10µM* | ? | -19% | -25%
CCc1ccc(C(=O)c2cn(CC(=O)NCc3ccc(C)cc3)c3nc(C)ccc3c2=O)cc1 | · | · | -8% | 1% | · | ·
CCOC(=O)Cn1c(-c2cccnc2)nc(-c2ccccc2)c1-c1ccccc1 | -13 | -2% | ? | 23µM* | -9% | -11%
Cc1c(-n2c(SCC(=O)O)nnc2-c2ccccc2Br)c(=O)n(-c2ccccc2)n1C | -7 | 0% | -13% | 18% | 1% | 14%
O=C(NCCC(F)(F)F)c1cccc2c(-c3ccc(F)c(F)c3)coc12 | -16 | · | ? | ? | 5% | -2%
CCOC(=O)Cc1csc(NC(=O)CCCCCN2C(=O)c3ccccc3C2=O)n1 | -56* | -5% | -1% | -24% | 6% | 5%
O=C(O)Cn1nc(-c2ccccc2)ccc1=O | 6 | 2% | -9% | -12% | -3% | -2%
Cc1cc(O)ccc1N=Cc1c(C(F)(F)F)[nH][nH]c1=O | -7 | ? | 23µM* | 10µM* | -2% | -5%
CC(C)Oc1ccc(S(=O)(=O)N2CCOCC2)cc1NC(=O)CSC(=S)N1CCCC1 | -28 | · | ? | 21µM* | -14% | -7%
CCOc1ccc(CCNC(=O)c2cc(-c3ccccc3)c(N3CCOCC3)s2)cc1 | -18 | 1% | ? | 29µM* | 3% | -14%
CCOC(=O)c1c(NC(=O)C(C)S(=O)(=O)c2cn(CC)c3ccccc23)sc2c1CCCC2 (configuration not stated) | -14 | 8% | ? | 6.5µM* | -6% | 4%
O=C(Nc1ccc(Cl)cc1)Nc1nc(-c2ccccc2)cs1 | -28 | -6% | ? | -19% | 7% | 15%
